From PubChem BioAssay (NCI) come the findings set out here.

Compounds without any hit were thinned out: in the full panel of roughly 79,000, 15% have a hit. Unmarked numbers belong to inactive results. Calls of active or inactive are those of the source. Rule as the data show it: active = growth inhibition above about 70%; inactive = the rest.

A short description of test [1]: NCI Yeast Anticancer Drug Screen. Data for the rad50 strain (AID 155).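 Also: 0% = growth of vehicle-only cultures of the same strain.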 The following applies: S. cerevisiae rad50 strain growth inhibition, stronger effect = higher value. The essentials:
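Genetically altered yeast (DNA repair pathway); compound treatment; growth inhibition vs vehicle ctrl.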

A short description of test [2]: NCI Yeast Anticancer Drug Screen. Data for the mec2-1 strain (AID 157). The following applies: S. cerevisiae mec2-1 strain, stronger effect = higher value. The essentials:
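Yeast mec2-1 mutant treated with compound. Readout: growth inhibition vs vehicle controls.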

Test [3] is described as follows: NCI Yeast Anticancer Drug Screen. Data for the sgs1 mgt1 strain (AID 161).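 Also: 0% = growth of cultures given vehicle only.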 The following applies: S. cerevisiae sgs1 mgt1 strain, stronger effect = higher value. Summed up:
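Inhibition of yeast growth, normalised to vehicle-treated controls, is reported for a strain bearing genetic alterations in DNA damage repair.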

The nature of test [4]: NCI Yeast Anticancer Drug Screen. Data for the cln2 rad14 strain (AID 165).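 Also: 0% = growth equal to vehicle treated cultures.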 Particulars: S. cerevisiae cln2 rad14 strain, stronger effect = higher value. The essentials:
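cln2 rad14 yeast strain; compound exposure; growth inhibition read vs vehicle controls.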

Test [5] can be described thus: NCI Yeast Anticancer Drug Screen. Data for the bub3 strain (AID 167). The following applies: S. cerevisiae bub3 mutant strain, stronger effect = higher value. Summed up: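 Yeast carrying a defined mutation is treated with each compound, and growth is compared with that of vehicle-exposed cells to give inhibition.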
Test [6] in a line: NCI Yeast Anticancer Drug Screen. Data for the mlh1 rad18 strain (AID 175). The following applies: S. cerevisiae mlh1 rad18 strain growth inhibition, stronger effect = higher value. The essentials: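 Yeast w/ defined DNA-repair lesions; compound exposure; growth vs vehicle controls → % inhibition.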
Where [7] appears, read: at 5.0 µM (retest, dose inferred, filed as 0.5).
Where [8] appears, read: at 50.0 µM (retest, dose inferred, filed as 5.0).

Take `Nc1nc(N)c(-c2ccc(Cl)c(Cl)c2)c(CCc2ccc(CNC(=O)Nc3ccc(S(=O)(=O)F)cc3)cc2)n1`: the growth inhibition in test [1] (setting [7]) is 4%; in test [1] (setting [8]) it was 28%; in test [1] (at 50.0 µM), 56.8%; in test [2] (setting [7]), 0%; in test [2] (setting [8]), 19%; in test [2] (at 50.0 µM) it was 34%. Also, the growth inhibition in test [3] (setting [7]) is -4%; in test [3] (setting [8]) it was 35%; in test [3] (at 50.0 µM) it was 79.8% (active); in test [4] (setting [7]), 1%; in test [4] (setting [8]), 40%; in test [4] (at 50.0 µM), 25.8%. In addition, the growth inhibition in test [5] (setting [7]) was -1%; in test [5] (setting [8]) it was 25%; in test [5] (at 50.0 µM), 25%; in test [6] (setting [7]) it was 4%; in test [6] (setting [8]), 82% (active); in test [6] (at 50.0 µM), 84.7% (active).
As for `COc1ccc2c(c1O)C13CCN(C)C(C2)C12C=CC(=O)C3c1c(O)ccc(O)c12` (stereo not given), the growth inhibition in test [1] (setting [7]) is -2%; in test [1] (setting [8]), 59%; in test [1] (at 50.0 µM), 76.7% (active); in test [2] (setting [7]), 13%; in test [2] (setting [8]), 66%; in test [2] (at 50.0 µM) it was 66.5%. The growth inhibition was 17% in test [3] (setting [7]); 77% (active) in test [3] (setting [8]); 89.3% (active) in test [3] (at 50.0 µM); -2% in test [4] (setting [7]); 41% in test [4] (setting [8]); 72.5% (active) in test [4] (at 50.0 µM). For the same molecule, the growth inhibition was -8% in test [5] (setting [7]); 55% in test [5] (setting [8]); 48.7% in test [5] (at 50.0 µM); 17% in test [6] (setting [7]); 88% (active) in test [6] (setting [8]); 84.5% (active) in test [6] (at 50.0 µM).
On to `c1ccc2c[n+](CCCCCCCCCC[n+]3ccc4ccccc4c3)ccc2c1`, for which the growth inhibition in test [1] (setting [7]) was 67%; in test [1] (setting [8]), 95% (active); in test [1] (at 50.0 µM), 89.2% (active); in test [2] (setting [7]), 70% (active); in test [2] (setting [8]) it was 98% (active); in test [2] (at 50.0 µM), 91.2% (active). Also, the growth inhibition was 79% (active) in test [3] (setting [7]); 98% (active) in test [3] (setting [8]); 90.5% (active) in test [3] (at 50.0 µM); 68% in test [4] (setting [7]); 98% (active) in test [4] (setting [8]); 83.7% (active) in test [4] (at 50.0 µM). The growth inhibition in test [5] (setting [7]) was 88% (active); in test [5] (setting [8]), 99% (active); in test [5] (at 50.0 µM), 91.3% (active); in test [6] (setting [7]), 72% (active); in test [6] (setting [8]), 94% (active); in test [6] (at 50.0 µM) it was 88.1% (active).
Take `O=C1NC(=O)C(C(c2ccnc3ccccc23)C2C(=O)NC(=O)NC2=O)C(=O)N1`: the growth inhibition was -6% in test [1] (setting [7]); -6% in test [1] (setting [8]); 30.1% in test [1] (at 50.0 µM); 0% in test [2] (setting [7]); -6% in test [2] (setting [8]); 34% in test [2] (at 50.0 µM). The growth inhibition in test [3] (setting [7]) was -5%; in test [3] (setting [8]) it was -4%; in test [3] (at 50.0 µM), 55.9%; in test [4] (setting [7]), 3%; in test [4] (setting [8]), -7%; in test [4] (at 50.0 µM), 62.6%. Further, the growth inhibition was -6% in test [5] (setting [7]); 5% in test [5] (setting [8]); 42.6% in test [5] (at 50.0 µM); 0% in test [6] (setting [7]); -5% in test [6] (setting [8]); 35.8% in test [6] (at 50.0 µM).
With `CC/C(=C(/CC)c1ccc(OP(N)(=O)N(CCCl)CCCl)cc1)c1ccc(OP(N)(=O)N(CCCl)CCCl)cc1` (stereo not given), the growth inhibition in test [1] (setting [7]) is 18%; in test [1] (setting [8]), 33%; in test [1] (at 50.0 µM) it was 17.1%; in test [2] (setting [7]), -5%; in test [2] (setting [8]) it was 26%; in test [2] (at 50.0 µM) it was 5.6%. For the same molecule, the growth inhibition in test [3] (setting [7]) is 2%; in test [3] (setting [8]), 42%; in test [3] (at 50.0 µM) it was 34.7%; in test [4] (setting [7]), 3%; in test [4] (setting [8]), 31%; in test [4] (at 50.0 µM) it was -9.95%. Moreover, the growth inhibition in test [5] (setting [7]) is 29%; in test [5] (setting [8]), 34%; in test [5] (at 50.0 µM), 0.1%; in test [6] (setting [7]), 26%; in test [6] (setting [8]), 51%; in test [6] (at 50.0 µM), 66.8%.
For the molecule `CC(C)(C)C1=CC(=C/C=C/c2cc(C(C)(C)C)[o+]c(C(C)(C)C)c2)C=C(C(C)(C)C)O1`, the growth inhibition in test [1] (setting [7]) was 99% (active); in test [1] (setting [8]) it was 93% (active); in test [1] (at 50.0 µM) it was 67.3%; in test [2] (setting [7]), 99% (active); in test [2] (setting [8]), 96% (active); in test [2] (at 50.0 µM), 95.6% (active). Also, the growth inhibition in test [3] (setting [7]) was 99% (active); in test [3] (setting [8]), 94% (active); in test [3] (at 50.0 µM), 52.5%; in test [4] (setting [7]), 99% (active); in test [4] (setting [8]) it was 94% (active); in test [4] (at 50.0 µM), 96% (active). In addition, the growth inhibition in test [5] (setting [7]) was 99% (active); in test [5] (setting [8]) it was 94% (active); in test [5] (at 50.0 µM), 94.3% (active); in test [6] (setting [7]), 99% (active); in test [6] (setting [8]), 95% (active); in test [6] (at 50.0 µM), 37.5%.
As for `COC1CC2C(C[CH]1[Hg][Cl])C2(Cl)Cl` (stereo not given), the growth inhibition in test [1] (setting [7]) is 99% (active); in test [1] (setting [8]) it was 99% (active); in test [1] (at 50.0 µM), 99.5% (active); in test [2] (setting [7]) it was 100% (active); in test [2] (setting [8]) it was 100% (active); in test [2] (at 50.0 µM), 99.6% (active). For the same molecule, the growth inhibition in test [3] (setting [7]) is 100% (active); in test [3] (setting [8]), 99% (active); in test [3] (at 50.0 µM) it was 99.5% (active); in test [4] (setting [7]), 99% (active); in test [4] (setting [8]), 99% (active); in test [4] (at 50.0 µM), 99.2% (active). Further, the growth inhibition was 99% (active) in test [5] (setting [7]); 99% (active) in test [5] (setting [8]); 98% (active) in test [5] (at 50.0 µM); 99% (active) in test [6] (setting [7]); 99% (active) in test [6] (setting [8]); 99.5% (active) in test [6] (at 50.0 µM).
As for `Cc1cn(CC2C=CC(CS[As](C)C)O2)c(=O)[nH]c1=O` (stereo not given), the growth inhibition in test [1] (setting [7]) is 7%; in test [1] (setting [8]) it was 75% (active); in test [1] (at 50.0 µM), 69.7%; in test [2] (setting [7]) it was 1%; in test [2] (setting [8]), 83% (active); in test [2] (at 50.0 µM), 92.2% (active). The growth inhibition in test [3] (setting [7]) is 4%; in test [3] (setting [8]), 98% (active); in test [3] (at 50.0 µM) it was 94.8% (active); in test [4] (setting [7]), 0%; in test [4] (setting [8]), 95% (active); in test [4] (at 50.0 µM), 72% (active). Also, the growth inhibition in test [5] (setting [7]) is 0%; in test [5] (setting [8]) it was 45%; in test [5] (at 50.0 µM), 53%; in test [6] (setting [7]), -1%; in test [6] (setting [8]), 84% (active); in test [6] (at 50.0 µM) it was 99.1% (active).
For the molecule `CCCC[CH2][Pb]([CH2]CCCC)([CH2]CCCC)[O]C(C)=O`, the growth inhibition in test [1] (setting [7]) was 99% (active); in test [1] (setting [8]), 96% (active); in test [1] (at 50.0 µM) it was 99% (active); in test [2] (setting [7]) it was 99% (active); in test [2] (setting [8]), 98% (active); in test [2] (at 50.0 µM), 99.2% (active). Moreover, the growth inhibition in test [3] (setting [7]) was 100% (active); in test [3] (setting [8]) it was 99% (active); in test [3] (at 50.0 µM) it was 98.8% (active); in test [4] (setting [7]), 99% (active); in test [4] (setting [8]), 95% (active); in test [4] (at 50.0 µM), 98% (active). In addition, the growth inhibition in test [5] (setting [7]) is 100% (active); in test [5] (setting [8]), 97% (active); in test [5] (at 50.0 µM) it was 98% (active); in test [6] (setting [7]), 99% (active); in test [6] (setting [8]), 93% (active); in test [6] (at 50.0 µM), 98.5% (active).
Consider `O=c1c2ccccc2[se]n1-c1ccccc1`, for which the growth inhibition was 6% in test [1] (setting [7]); 29% in test [1] (setting [8]); 70.2% (active) in test [1] (at 50.0 µM); -12% in test [2] (setting [7]); 32% in test [2] (setting [8]); 88.8% (active) in test [2] (at 50.0 µM). Also, the growth inhibition was -4% in test [3] (setting [7]); 23% in test [3] (setting [8]); 81.3% (active) in test [3] (at 50.0 µM); -19% in test [4] (setting [7]); 26% in test [4] (setting [8]); 66.6% in test [4] (at 50.0 µM). The growth inhibition was -15% in test [5] (setting [7]); 21% in test [5] (setting [8]); 4.2% in test [5] (at 50.0 µM); -12% in test [6] (setting [7]); 62% in test [6] (setting [8]); 86% (active) in test [6] (at 50.0 µM).
